Source: ChEMBL document CHEMBL4513216, “Probing the Open Global Health Chemical Diversity Library for Multistage-Active Starting Points for Next-Generation Antimalarials” (ACS Infect Dis, 2020)
Screen size: about 69,000 compounds; about 8,600 (12%) showed an effect of 50% or more. This excerpt belongs to a sample that is enriched for strong results.

What follows are molecules tested on Plasmodium berghei (assay: Screen against P. berghei liver stage (PbLuc), transformed with Luciferase, at 10uM). Details: tested at 10 uM.
Assay type: functional, HepG2

Row | SMILES | INHIBITION [%]
1 | CC(C)n1cnnc1C1CCCN(S(=O)(=O)CCCC#N)C1 (stereo unspecified) | 48.3
2 | CC(=O)N1C[C@@H](c2ccsc2)[C@@H]2CN(Cc3cccc(Cl)c3)CC[C@@H]21 | 65.5
3 | CC(C)N1CCOCC2(CN(Cc3cccs3)CCO2)C1 (stereo unspecified) | 41.2
4 | CCc1c(C)nc(N)nc1NCCSCc1[nH]cnc1C | 69.4
5 | c1ccc(C2=NOC3(CCN(Cc4c[nH]c5ccccc45)CC3)C2)cc1 | 63.1
6 | CC1CCN(S(=O)(=O)N2CCC(Oc3cnccn3)CC2)CC1 | 19.6
7 | O=C(NCCn1nc(-n2cncn2)ccc1=O)c1ccsc1 | 6.12
8 | CCc1nc(CN2CCN(C(=O)c3cc(C)nn3C)CC2)cs1 | 76.9
9 | O=C(CCOCC(F)(F)F)N1CCCC1c1noc(C2CC2)n1 (stereo unspecified) | -21.5
10 | COC1COC2(CCN(Cc3cccc(C#N)c3)CC2)C1 (stereo unspecified) | -23.8
11 | Cc1ccc2c(n1)N(C)CCN(C(=O)NC(C)C)C2 | 23.6
12 | COc1c(C2CCCN2C(=O)c2cc(C)on2)c(C)nn1C (stereo unspecified) | 14.1
13 | O=C1CCC2(CCC(NCc3cccnc3)CC2)N1Cc1ccccc1 (stereo unspecified) | 48.2
14 | O=C(Cn1cccnc1=O)NC(Cc1ccsc1)c1ccccn1 (stereo unspecified) | 41.5
15 | COc1ccc(C)cc1CCNS(C)(=O)=O | -18
16 | CNCCNc1ccc(-c2nc(-c3cccc(OC)c3OC)no2)cn1 | 25.8
17 | CCCN1CCC(NC(=O)c2csc(C)c2-c2ccccc2)CC1 | 81.5
18 | COCC(O)CNC(=O)Nc1c(F)cc(F)cc1-c1ccccc1 (stereo unspecified) | 1.19
19 | Cc1ccccc1CN(CCN(C)C)Cc1ncc[nH]1 | 3.96
20 | NC(=O)c1ccc(CNC(=O)Nc2cn[nH]c2)cc1 | 72.9
21 | CCOc1ccccc1C(=O)Oc1cc(=O)n2cccc(C)c2n1 | 4.35
22 | OCc1csc(N2CCCC(CO)(Cc3cccc(Cl)c3)C2)n1 (stereo unspecified) | -14.9

Row | SMILES | INHIBITION [%]
23 | Cc1c(CN2Cc3nccn3CC2c2ccccc2)cnn1C (stereo unspecified) | 14.435
24 | O=C(C1CCCC1)N1CCCC(c2cccc(-n3ccnc3)n2)C1 (stereo unspecified) | 63.4
25 | COc1ccc(CNCc2ccnc(N3CCOCC3)c2)c(OC)c1 | 29.6
26 | NCc1cccc(NC(=O)CCN2CCOCC2)c1 | -5.1
27 | OC[C@H]1CCCN1c1nccc(-c2c[nH]nc2C2CCCCC2)n1 | 54.5
28 | CC(C)N1CCC2(CC1)C[C@@H](O)[C@H](c1ccccc1)NC2=O | 40
29 | O=C(Cc1c[nH]c2ccccc12)N1CCC(Nc2cccnn2)CC1 | 21.8
30 | Cc1nonc1-c1nc(C(C)C)nn1-c1ccc2c(c1)OCO2 | 82
31 | Cc1cnn(CC2CCCN2C(=O)c2cnc(-c3ccco3)s2)c1 (stereo unspecified) | 15.5
32 | CCOc1ccc(CN2CCC(c3nc(C)cc(C)n3)C2)cc1CO (stereo unspecified) | 44.05
33 | Cc1nc(N2CCCC2)nc2c1CCN(C(=O)CN(C)C)CC2 | 20.1
34 | CCc1cnc(CN(C(C)=O)C2CCN(Cc3nccn3C)C2)o1 (stereo unspecified) | -6.865
35 | CCCC1CN(CCOC)C(=O)c2cccnc2O1 (stereo unspecified) | 26.8
36 | O=C(NCC1CC1)C1CCC2(CCN(C(=O)c3ccccn3)CC2)O1 (stereo unspecified) | -3.44
37 | O=C(c1cc(C2CC2)on1)N1CCCC(n2cncn2)C1 (stereo unspecified) | 56.6
38 | CCc1cccc2cc(CNCCOC)c(=O)[nH]c12 | 24.95
39 | COc1ccc(N2CCC(N(C)C(=O)C(C)SC)CC2)cc1 (stereo unspecified) | 60.4
40 | COC(C)(CNS(=O)(=O)c1cnn(C)c1)c1ccccc1F (stereo unspecified) | -19.1
41 | Cc1ccc(OCC(O)COC2CCOCC2)c(Br)c1 (stereo unspecified) | -98.4
42 | O=C(c1ccncc1)N1CCC2(CCCN(c3ncc(F)cn3)C2)C1 (stereo unspecified) | 40.3
43 | c1ccc(CN2CC[C@]3(C[C@@H](Oc4ccccn4)CO3)C2)nc1 | 31.3
44 | c1ccc(CN2C[C@@H]3COC[C@]3(COCc3ccncc3)C2)nc1 | 48.6

Row | SMILES | INHIBITION [%]
45 | COc1ccc(CCN2C(=O)O[C@@H]3CN(C4CCOCC4)C[C@@H]32)cc1 | -5.12
46 | CN(c1cccnn1)C1CCN(C(=O)c2n[nH]c3c2CCC3)CC1 | -16.7
47 | CN(C)C(=O)CN1C[C@H]2CC[C@@H](C1)N(C(=O)CCCn1cncn1)C2 | 8.07
48 | Cc1occc1C(=O)N1CCCC2(CCN(CCN3CCCC3)C2=O)C1 (stereo unspecified) | 23.5
49 | Cc1nn(C)c(C)c1C1CCCN1C(=O)c1ccc(C(N)=O)s1 (stereo unspecified) | 22.8
50 | N#Cc1ccc(OC[C@]23COC[C@H]2CN(c2ncccn2)C3)nc1 | -7.29
51 | O=C(NCCCn1cccn1)N1CCCC1c1ccsc1 (stereo unspecified) | 28.6
52 | CC(C)(C)Oc1ccc(CN)c(C(F)(F)F)c1 | 30.8
53 | NC(=O)c1ccc(N2CCCCC2)c(NC(=O)c2ccc(Br)cc2)c1 | 39.5
54 | CC(C)N1[C@H](Cn2cncn2)C[C@@H]2CN(Cc3ccsc3)CC[C@@H]21 | 47.5
55 | O=C(N1CCCC(n2cncn2)C1)C1(c2ccccc2F)CCCC1 (stereo unspecified) | 22.3
56 | CC(C)c1nc(CNC2CCCN(c3cccnn3)C2)no1 (stereo unspecified) | 78.2
57 | COc1cccc(CNC(=O)c2nc3c(o2)CN(S(C)(=O)=O)C3)c1 | 52.6
58 | Cc1cnc(CC2COCCN(Cc3nccn3C)C2)cn1 (stereo unspecified) | 44.1
59 | O=C([C@@H]1CCCN1c1nccc(Nc2ccccc2)n1)N1CCCCC1 | 78.7
60 | CCC(C)N(Cc1sccc1C)C(=O)c1ccc2cccnc2n1 (stereo unspecified) | 11.2
61 | Cc1ccc(-c2noc(CN3CCc4cncnc4C3)n2)cc1 | 38.6
62 | O=C(CN1CCCC1c1nc2cc(F)ccc2[nH]1)NCc1ccccn1 (stereo unspecified) | 50.1
63 | OC1(CNCCCN2CCCc3ccccc32)CNCCOC1 (stereo unspecified) | 45.9
64 | Cc1nn(C)c(C)c1C1CCCN1Cc1nc2ccccc2c(=O)[nH]1 (stereo unspecified) | -33.7
65 | c1cnc2c(-c3nccn3C[C@@H]3CCCN4CCCC[C@H]34)cccc2c1 | 20.2
66 | Cc1cc(NC(=O)C(C)N2CCN(c3ccccc3F)CC2)no1 (stereo unspecified) | 8.38

Row | SMILES | INHIBITION [%]
67 | COc1ccccc1OC1CCN(C(=O)CCCN2CCOCC2)CC1 | 23.8
68 | CN(CCCNC(=O)C1CCCN(C(N)=O)C1)S(C)(=O)=O (stereo unspecified) | 19.8
69 | Cc1ccc(NC2CCCN(Cc3ccc(Cl)cc3)C2)nn1 (stereo unspecified) | -20
70 | COc1cccc(CN(C)Cc2cccc(C#N)c2)c1OC | -3.19
71 | CC(C)(C)OC(=O)N1CC(=O)N(Cc2ccco2)CC(O)C1 (stereo unspecified) | 29.8
72 | Cc1occc1CNC(=O)C1CCN(C(=O)OC(C)(C)C)C1 (stereo unspecified) | -2.27
73 | CCn1cnnc1CNC(=O)c1cc(Cl)c(I)cc1OC | -7.31
74 | CCOc1ccccc1CC(=O)N1C[C@H](C2CC2)[C@@H](N)C1 | 2.66
75 | Cc1nccn1CC1CCCN(Cc2ccc(-c3cccnc3)cc2)C1 (stereo unspecified) | 66.7
76 | Nc1cc(C(=O)N2CCCC(C(=O)CCc3ccccc3)C2)ccn1 (stereo unspecified) | 49.3
77 | c1ccc(-c2nccc(CNC3CCc4ncnn4C3)n2)cc1 (stereo unspecified) | 36.1
78 | Cc1cccc(CN2C[C@@H]3OCCN(C)[C@@H]3C2)n1 | -22.7
79 | CCn1nc(C)c(CN(Cc2ccccn2)Cc2ccccc2Cl)c1C | 50.8
80 | CN1CC=C(c2noc(CCC(=O)N3CCc4ccccc4C3)n2)CC1 | 77.2
81 | COc1cc(CN2CCCC2)ccc1Oc1ccc2c(c1)CC(CN)O2 (stereo unspecified) | 69
82 | NC(=O)NC1CCN(Cc2ccccc2OCC(F)(F)F)CC1 | 6.7
83 | COCCN1CCc2c(cnc(-c3ccccc3)c2C(=O)O)C1 | 36.4
84 | CCSc1ccc(C(=O)N2CCCC2C(=O)N2CCOCC2)cn1 (stereo unspecified) | 23.6
85 | CN(C)CCN(CC1CCCO1)C(=O)Cc1cn2ccccc2n1 (stereo unspecified) | 28.7
86 | Cc1cccc(CN2CCc3ncnc(N4CCCC4)c3CC2)n1 | -27.4
87 | Cc1ncc(-c2ccnc(NCCc3ccc(F)cc3)n2)c(=O)[nH]1 | 72.3
88 | COCC(=O)N1CCC2(CC1)CC(OC)CO2 (stereo unspecified) | 70.4

Row | SMILES | INHIBITION [%]
89 | COCC1CN(C(=O)Cc2ccccn2)Cc2cn(CC3CC3)nc21 (stereo unspecified) | -26
90 | Fc1cnc(N2CC[C@@H]3O[C@@H](COCc4ccccn4)CC[C@@H]32)nc1 | 18.5
91 | CC(=O)NCCOc1cccc(Br)c1 | 48.8
92 | O=C1CC2(CCCCN2C(=O)c2ccccc2)CN1CC1CC1 (stereo unspecified) | 29.7
93 | CN(C)CC(=O)N1CC2(CCN(C(=O)Nc3ccccc3)C2)C1 | 0.112
94 | O=C(C1CCCO1)N1CCC2(CC1)COCCN(Cc1cccnc1)C2 (stereo unspecified) | 12.2
95 | Cc1ncccc1C(=O)N1CCC2(CCc3ccccc3C(=O)N2)C1 (stereo unspecified) | 13.79
96 | CC(C)n1cc(CN2CCCN(C(=O)CC3CCCCC3)CC2)cn1 | 4.71
97 | COCCC(=O)N1CCC2(CCN(Cc3cccc(F)c3)CC2)C1 | 49.7
98 | COCC1c2c(cnn2CC2CC2)CCN1Cc1ccsc1 (stereo unspecified) | -37.9
99 | O=C(CCc1nccs1)N1CCN(c2ccc(Cl)cn2)CC1 | 35.3
100 | CNC(=O)C1Cn2ccnc2C2(CCN(Cc3cccc(C)n3)CC2)O1 (stereo unspecified) | 29.6
101 | Cc1nn(C)c(C)c1CC(=O)NCc1cccnc1OC1CCCC1 | 29.8
102 | Cc1ncsc1CCNC(=O)Cn1nc(C)n(Cc2ccccc2)c1=O | -171
103 | Cc1ccc(Cl)cc1NCc1nc2[nH]c(C)c(C)c(=O)n2n1 | 18.3
104 | O=C(c1ccncc1F)N1CCc2ncnc(C3CC3)c2CC1 | -2.72
105 | O=C(c1ccc(Cn2cnnn2)cc1)N1CC[C@H](CO)[C@H](O)C1 | 22.5
106 | Cc1oc(C(=O)O)cc1S(=O)(=O)Nc1ccc(Cl)cc1F | -20.2
